Measurements from PubChem BioAssay (EPA / NIEHS).
“And” between values parts separate entries of the source, which are not always exact repeats. Identical values can stand only once. Inconclusive results are not listed. Where a structure was tested more than once in an assay, its records may differ in their call. The source made the active and inactive calls. How the source made its calls: active means hit-call score of the fitted dose curve at least 0.9, where 1 is the maximum; inconclusive means response in the unintended direction; inactive means score below 0.9.

Columns and labels:
[1] = molecular target: zebrafish Estrogen Receptor (ER1), esr1 (gene 259252) (UniProt P57717); assay: ATG_zfER1_XSP2: Attagene TRANS-FACTORIAL Multi-Species (XSP2) HepG2 Assay for zebrafish Estrogen Receptor (ER1) (AID 2283816)
Outline: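 HepG2 cells transiently transfected with a GAL4-UAS reporter and a chimeric zebrafish ER1-Gal4 construct, dosed 24 h. Reporter mRNA quantified by RT-PCR, labelling, HpaI digestion and capillary electrophoresis, relative to DMSO.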

[2] = molecular target: chicken Estrogen Receptor (ERa), ESR1 (gene 396099) (UniProt P06212); assay: ATG_chERa_XSP2: Attagene TRANS-FACTORIAL Multi-Species (XSP2) HepG2 Assay for chicken Estrogen Receptor (ERa) (AID 2283817);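 further: actives raise reporter signal above DMSO so AC50 reflects ER activation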
Outline: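 Transiently transfected HepG2 cells expressing chimeric chicken ERa-GAL4 reporter units, dosed 24 h with 3 nM 6-alpha-fluorotestosterone and 1.5 nM norgestrel present. Reporter mRNA measured by RT-PCR and capillary electrophoresis; gain-of-signal fitted relative to DMSO.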

[3] = test system: zebrafish Estrogen Receptor (ER2a), gene 317734; assay: ATG_zfER2a_XSP2: Attagene TRANS-FACTORIAL Multi-Species (XSP2) HepG2 Assay for zebrafish Estrogen Receptor (ER2a) (AID 2283818);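 further: hits raise reporter mRNA so AC50 reflects activation of zebrafish ER2a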
Outline: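 HepG2 cells transiently transfected with GAL4-UAS reporter units and chimeric zebrafish ER2a-Gal4, exposed 24 h; medium contains 3 nM 6-alpha-fluorotestosterone and 1.5 nM norgestrel. Reporter mRNA quantified by RT-PCR, HpaI digestion, capillary electrophoresis; gain versus DMSO.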

[4] = test system: frog Estrogen Receptor (ER), gene 398734; assay: ATG_frER1_XSP2: Attagene TRANS-FACTORIAL Multi-Species (XSP2) HepG2 Assay for frog Estrogen Receptor (ER) (AID 2283821);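 further: hits raise reporter mRNA above DMSO baseline so potency means agonist or activator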
Outline: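 HepG2 cells transiently transfected with GAL4-UAS reporter units expressing a chimeric frog ER-Gal4 protein; 24 h exposure. Reporter mRNA quantified by RT-PCR, fluorescent labelling and capillary electrophoresis; gain of signal fitted against DMSO baseline.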

[5] = test system: zebrafish Estrogen Receptor (ER2b), gene 317733; assay: ATG_zfER2b_XSP2: Attagene TRANS-FACTORIAL Multi-Species (XSP2) HepG2 Assay for zebrafish Estrogen Receptor (ER2b) (AID 2283823);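 further: fitted upward as reporter gain over DMSO so potency reflects activation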
Outline: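 Transcriptional induction measured as reporter mRNA (RT-PCR, fluorescent capillary electrophoresis) in transiently transfected HepG2 cells after 24 h dosing; DMSO served as negative control and baseline.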

[6] = ATG_M_32_XSP2: Attagene TRANS-FACTORIAL Multi-Species (XSP2) HepG2 Assay for M19 Transcription Factor (Internal Marker) (AID 2283826)
Outline: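 An internal background marker among multiplexed transfected reporters in HepG2 liver cells was measured 24 h after dosing. Androgen receptor stimulation came from 3 nM 6-alpha-fluorotestosterone and 1.5 nM norgestrel.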

[7] = ATG_M_19_XSP2: Attagene TRANS-FACTORIAL Multi-Species (XSP2) HepG2 Assay for M32 Transcription Factor (Internal Marker) (AID 2283822)
Outline: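 Internal background marker in a multi-species nuclear receptor TRANS panel: transfected HepG2 cells exposed 24 h, with 3 nM 6-alpha-fluorotestosterone and 1.5 nM norgestrel present. Readout is RT-PCR of reporter transcripts resolved by capillary electrophoresis, gain-of-signal versus DMSO.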

[8] = test system: turtle Androgen Receptor (AR), gene 101947425; assay: ATG_trAR_XSP2: Attagene TRANS-FACTORIAL Multi-Species (XSP2) HepG2 Assay for turtle Androgen Receptor (AR) (AID 2283815)
Procedure: ATG_XSP2_multi-species_TRANS is a cell-based, multiplexed assay created by modifying the existing Attagene TRANS-FACTORIAL system to include a panel of nuclear receptors from some or all the following species: human (Homo sapiens), mouse (Mus musculus), frog (Xenopus laevis), zebrafish (Danio rerio), chicken (Gallus gallus), and turtle (Chrysemys picta). The […] format uses HepG2, a human liver cell line, with measurements taken at 24 hours after chemical dosing in a 24-well plate. Xsp2 included 3 nM 6-alpha-fluorotestosterone and 1.5 nM norgestrel to stimulate the androgen receptor.ATG_trAR_XSP2 is one of 29 assay components measured or calculated from the ATG_XSP2_multi-species_TRANS assay. It is designed to make measurements of mRNA induction, a form of inducible reporter, as detected with fluorescence intensity signals by Reverse transcription polymerase chain reaction (RT-PCR) and Capillary electrophoresis technology.The assay endpoint ATG_trAR_XSP2 was analyzed in the positive analysis fitting direction relative to DMSO as the negative control and baseline of activity. […] Furthermore, this assay endpoint can be referred to as a primary readout, because this assay has produced multiple assay endpoints where this one serves a reporter gene function. […]

[9] = test system: chicken Androgen Receptor (AR), gene 422165; assay: ATG_chAR_XSP2: Attagene TRANS-FACTORIAL Multi-Species (XSP2) HepG2 Assay for chicken Androgen Receptor (AR) (AID 2283819);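 further: hits raise reporter mRNA above DMSO so potency is for activation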
Outline: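 HepG2 cells transiently transfected with chicken AR–GAL4 chimeric reporter constructs, stimulated with 3 nM 6-alpha-fluorotestosterone plus 1.5 nM norgestrel, dosed 24 h. Reporter mRNA quantified by RT-PCR and capillary electrophoresis; gain of signal fitted versus DMSO.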

[10] = test system: zebrafish Androgen Receptor (AR), gene 100005148; assay: ATG_zfAR_XSP2: Attagene TRANS-FACTORIAL Multi-Species (XSP2) HepG2 Assay for zebrafish Androgen Receptor (AR) (AID 2283825);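 further: hits raise reporter mRNA above DMSO so AC50 reflects agonist-type gain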
Outline: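 Zebrafish AR–GAL4 chimera transiently expressed with GAL4-UAS reporter in HepG2 cells, co-stimulated with 3 nM 6-alpha-fluorotestosterone and 1.5 nM norgestrel; 24 h dosing, reporter mRNA read by RT-PCR/capillary electrophoresis versus DMSO.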

Sequence of chicken Estrogen Receptor (ERa), ESR1 (gene 396099) (P06212 whole entry, looked up, the tested form may be a part): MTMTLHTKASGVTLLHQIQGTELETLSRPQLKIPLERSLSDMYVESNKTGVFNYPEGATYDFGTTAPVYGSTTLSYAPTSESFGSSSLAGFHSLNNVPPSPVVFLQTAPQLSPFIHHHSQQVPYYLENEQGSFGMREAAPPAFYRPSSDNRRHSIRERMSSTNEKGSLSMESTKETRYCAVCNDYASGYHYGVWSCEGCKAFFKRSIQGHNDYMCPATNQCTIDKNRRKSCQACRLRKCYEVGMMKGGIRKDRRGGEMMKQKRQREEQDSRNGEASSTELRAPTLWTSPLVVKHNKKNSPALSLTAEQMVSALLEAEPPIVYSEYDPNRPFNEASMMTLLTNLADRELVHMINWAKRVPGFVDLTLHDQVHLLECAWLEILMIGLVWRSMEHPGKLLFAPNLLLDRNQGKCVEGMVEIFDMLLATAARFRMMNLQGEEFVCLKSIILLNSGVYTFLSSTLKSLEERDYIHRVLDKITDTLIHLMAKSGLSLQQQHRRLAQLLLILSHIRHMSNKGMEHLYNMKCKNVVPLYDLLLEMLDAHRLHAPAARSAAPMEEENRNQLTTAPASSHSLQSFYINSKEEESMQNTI
Sequence of zebrafish Estrogen Receptor (ER1), esr1 (gene 259252) (P57717 whole entry, looked up, the tested form may be a part): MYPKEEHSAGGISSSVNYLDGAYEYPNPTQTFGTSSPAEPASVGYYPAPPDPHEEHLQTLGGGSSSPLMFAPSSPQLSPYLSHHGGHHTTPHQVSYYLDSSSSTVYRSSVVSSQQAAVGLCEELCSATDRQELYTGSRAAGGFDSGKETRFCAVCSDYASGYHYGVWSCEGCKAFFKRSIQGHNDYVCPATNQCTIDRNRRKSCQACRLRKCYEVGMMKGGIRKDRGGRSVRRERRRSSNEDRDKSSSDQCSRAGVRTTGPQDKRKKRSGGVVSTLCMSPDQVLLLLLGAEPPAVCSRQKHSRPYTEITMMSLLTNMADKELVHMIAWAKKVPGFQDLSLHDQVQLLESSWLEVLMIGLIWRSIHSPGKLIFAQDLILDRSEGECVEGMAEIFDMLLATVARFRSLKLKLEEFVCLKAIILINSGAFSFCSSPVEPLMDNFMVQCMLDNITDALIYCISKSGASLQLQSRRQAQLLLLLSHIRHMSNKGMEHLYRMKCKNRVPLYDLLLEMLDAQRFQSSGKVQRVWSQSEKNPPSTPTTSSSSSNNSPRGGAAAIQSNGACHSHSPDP

## CCOP(=O)(NC(C)C)Oc1ccc(SC)c(C)c1 (stereo not drawn)
[1]
  outcome: inactive
[2]
  AC50: 31.1 µM (active)
  outcome: inactive
[3]
  AC50: 100 µM (active)
  outcome: inactive
[4]
  AC50: 148 µM (active) and 8.45 µM (active)
[5]
  AC50: 65.5 µM (active) and 43.8 µM (active)
[6]
  outcome: inactive

## CCOP(=S)(OCC)Oc1ccc2c(C)c(Cl)c(=O)oc2c1
[2]
  outcome: inactive
[3]
  outcome: inactive
[4]
  outcome: inactive
[5]
  AC50: 100 µM (active)
[6]
  outcome: inactive

## Nc1c(Cl)cc([N+](=O)[O-])cc1Cl
[1]
  outcome: inactive
[2]
  AC50: 26.8 µM (active)
  outcome: inactive
[3]
  outcome: inactive
[4]
  outcome: inactive
[7]
  outcome: inactive
[5]
  AC50: 25.3 µM (active) and 49.6 µM (active)
[6]
  outcome: inactive

## CCCOCC(=Nc1ccc(Cl)cc1C(F)(F)F)n1ccnc1
[1]
  outcome: inactive
[2]
  outcome: inactive
[3]
  outcome: inactive
[4]
  outcome: inactive
[5]
  AC50: 39.8 µM (active)
[6]
  outcome: inactive

## C#CC(C)(C)NC(=O)c1cc(Cl)cc(Cl)c1
[2]
  AC50: 3.34 µM (active)
[3]
  outcome: inactive
[4]
  AC50: 27.6 µM (active)
[5]
  outcome: inactive
[6]
  outcome: inactive

## CCC(CC)Nc1c([N+](=O)[O-])cc(C)c(C)c1[N+](=O)[O-]
[1]
  AC50: 7.37 µM (active)
  outcome: inactive
[2]
  AC50: 5.63 µM (active) and 4.3 µM (active)
[3]
  outcome: inactive
[4]
  AC50: 3.96 µM (active) and 5.7 µM (active)
[5]
  AC50: 18.1 µM (active) and 7.12 µM (active)
[6]
  outcome: inactive

## CCc1cccc(C)c1N(C(=O)CCl)C(C)COC (stereo not drawn)
[8]
  outcome: inactive
[1]
  outcome: inactive
[2]
  outcome: inactive
[9]
  outcome: inactive
[5]
  outcome: inactive
[6]
  outcome: inactive

## COc1ccc(C(=CC(=O)N2CCOCC2)c2ccc(Cl)cc2)cc1OC
[1]
  AC50: 58.2 µM (active)
  outcome: inactive
[2]
  outcome: inactive
[3]
  outcome: inactive
[4]
  outcome: inactive
[5]
  AC50: 100 µM (active) and 54.2 µM (active)
[10]
  outcome: inactive

## C#CCC1=C(C)C(OC(=O)C2C(C=C(C)C)C2(C)C)CC1=O (stereo not drawn)
[1]
  outcome: inactive
[3]
  outcome: inactive
[4]
  outcome: inactive
[5]
  outcome: inactive

## CCC(=O)Nc1ccc(Cl)c(Cl)c1
[1]
  outcome: inactive
[2]
  outcome: inactive
[3]
  outcome: inactive
[4]
  AC50: 38 µM (active)
  outcome: inactive
[5]
  AC50: 170 µM (active)
  outcome: inactive
